Test results taken from PubChem BioAssay (NCI).
About 83,000 compounds went through this panel and 20% of them were active in at least one assay; those are over-represented in the sample as a whole.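 Compound tested at a single concentration for 48 hours in 96-well plates; a percent growth value below 10 was scored as active.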 Values without a mark were called inactive. The source made the active and inactive calls.

System: HL-60(TB) leukemia
Test: NCI-60 one-dose screen, 48 h (100 = growth as untreated, 0 = no growth, -100 = all killed)
Details: 10 µM unless noted

SMILES | growth
CC(=S)Nc1ccccc1 | 103%
Cc1ccc(C(=NN=C(N)N)c2ccc(C)cc2)cc1 | -28% (active)
CCCCc1ccc(C(N)=O)nc1 | 88.2%
C=C1C(=O)O[C@H]2[C@H]1CC/C(Cn1cc(-c3ccccc3)nn1)=C\CC[C@@]1(C)O[C@@H]21 | -28.9% (active)
CCNC(=O)Nc1ncccc1OCc1ccc(F)cc1 | 95.5%
Cc1nc2sc(C(=O)Nc3cccc(Cl)c3C)c(N)c2cc1C(C)O (stereo unspecified) | -18.7% (active)
CCN(CC)CCCC(C)N/C(=C1\C(=O)NC(=O)\C1=C(/NC(C)CCCN(CC)CC)c1cccc(OC)c1)c1cccc(OC)c1 (stereo unspecified) | -35.6% (active)
CN(C)N=Nc1nn(C(=O)Nc2ccc(Cc3ccccc3)cc2)c2ccccc12 | 21.4%
Oc1ccc(Br)cc1Sc1cc(Br)ccc1O | 27.9%
Cc1cc2cn3c4cccnc4[nH]c(=O)c3c2cc1C | -32.6% (active)
CSc1nc2c(c(=O)[nH]1)C(c1ccc(C)cc1)C=C(C(=O)O)N2 (stereo unspecified) | 114%
O=C(O)c1cc(C(=O)O)cc([N+](=O)[O-])c1 | 94.5%
CC(=O)/C=C/c1cc2cc(Cl)ccc2[nH]c1=O | 54.5%
COc1ccc(C2=C/C(=C\c3ccc(Cl)cc3)C(=O)N2/N=C/c2ccc(Cl)cc2)cc1 | 102%
CCCCNCC(O)c1cc(-c2ccc(C(F)(F)F)cc2)nc(-c2ccc(C(F)(F)F)cc2)c1 (stereo unspecified) | -49.2% (active)
COc1cc2c(/C=C3/C(=O)Nc4ccc(O)cc43)c(Cl)n(Cc3cc(OC)c(OC)c(OC)c3)c2cc1C | -33.7% (active)
